Assay results taken from the supplement of paper PMC4166925.
± gives the standard deviation of the averaged measurements. Whole data set: some 33,000 sequences, median “E-score (dimensionless, -0.5 to 0.5)” near -0.049, cut for the highest 2% near 0.37. The list comes from a sample in which the highest values are over-represented; it also holds similar and randomly drawn sequences.

The sequences below were run on T1, PmTbr T-box DNA-binding domain (GST fusion) (assay: PBM E-score of 8-mer (E-score (dimensionless, -0.5 to 0.5)); Tbr is Tbrain of the sea star Patiria miniata (Pm) or the sea urchin Strongylocentrotus purpuratus (Sp); higher = stronger binding preference). Details: the construct has about 5 more residues each side.
T1 sequence: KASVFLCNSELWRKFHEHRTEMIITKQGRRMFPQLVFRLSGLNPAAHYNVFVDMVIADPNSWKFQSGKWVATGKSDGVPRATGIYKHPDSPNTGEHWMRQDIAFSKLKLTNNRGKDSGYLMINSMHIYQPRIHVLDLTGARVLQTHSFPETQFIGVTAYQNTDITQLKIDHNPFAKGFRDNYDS
Procedure, shortened: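 Using the Universal PBM Analysis Suite, every ungapped 8-mer received an enrichment E-score averaged over duplicate arrays. Probe intensities came from double-stranded Universal Agilent oligonucleotide arrays incubated with 200 nM GST-fused Tbr T-box DNA-binding domain in PBS (pH 7.5). That protein was expressed in BL21 E. coli at 20 °C and purified by glutathione affinity chromatography.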

Row | Sequence | PBM E-score of 8-mer
1 | CACACAAA | 0.0927 ± 0.064
2 | AGTTAGGG | -0.128 ± 0.021
3 | GACTGAGA | -0.181 ± 0.085
4 | CGACACCC | 0.439 ± 0.022
5 | GGTGCAAA | 0.393 ± 0.0071
6 | GGCGACCC | -0.0415 ± 0.017
7 | CACCTATA | 0.377 ± 0.018
8 | GGGTGACA | 0.4543 ± 0.0023
9 | AGAGTTCG | -0.201 ± 0.018
10 | ACCACGTG | 0.169 ± 0.053
11 | CACACTGC | 0.168 ± 0.039
12 | GACCTCTC | -0.109 ± 0.026
13 | GAGGAATA | -0.274 ± 0.02
14 | AGTCAAAG | -0.132 ± 0.081
15 | CCACTTTC | 0.104 ± 0.06
16 | AATAACAC | 0.339 ± 0.052
17 | GTACAGTA | 0.0854 ± 0.013
18 | CAGAGGTC | -0.0549 ± 0.0023
19 | ACGGCTAC | -0.0169 ± 0.0055
20 | CCAAGTGA | 0.146 ± 0.01
21 | GCTGCGAC | 0.137 ± 0.0089
22 | GATCACGC | 0.287 ± 0.017

Row | Sequence | PBM E-score of 8-mer
23 | AACACCCG | 0.428 ± 0.0098
24 | ACCGGTCC | -0.276 ± 0.048
25 | CTTCTATC | -0.198 ± 0.025
26 | ATCCTGCC | -0.0684 ± 0.0044
27 | CGTGTCTA | 0.0962 ± 0.0027
28 | AACCTCCC | -0.0756 ± 0.12
29 | GAAGTGTA | 0.293 ± 0.028
30 | AGACTTTG | -0.00767 ± 0.055
31 | GCCTTTCA | -0.0251 ± 0.074
32 | TCCATCGA | -0.121 ± 0.022
33 | AGACACCG | 0.185 ± 0.012
34 | ACACTTTA | 0.338 ± 0.029
35 | AATAAGGT | 0.0297 ± 0.12
36 | GACCTTGC | -0.145 ± 0.021
37 | CTCCTCAA | -0.204 ± 0.024
38 | TAAGTCTA | -0.0537 ± 0.026
39 | ACGACACT | 0.298 ± 0.0045
40 | CAGCAATC | -0.21244 ± 7.8e-05
41 | GGGTGCGA | 0.4765 ± 0.0031
42 | GATCGCAA | 0.244 ± 0.013
43 | ATCGCGAG | 0.249 ± 0.0038
44 | AAGTTTCT | 0.101 ± 0.091

Row | Sequence | PBM E-score of 8-mer
45 | AGTGTCGG | 0.38 ± 0.0074
46 | GGTAACAC | 0.43 ± 0.0044
47 | ACCATTGG | -0.068 ± 0.046
48 | CGTGTGAC | 0.4054 ± 0.0011
49 | AGTCACCC | -0.0493 ± 0.13
50 | AGGGGGAA | -0.14 ± 0.053
51 | AGTTGACA | 0.407 ± 0.008
52 | CCCAAAAC | 0.0141 ± 0.0023
53 | CCTCGGTC | 0.0608 ± 0.12
54 | GGTGTTGA | 0.4746 ± 0.0036
55 | GTAAGCAA | -0.113 ± 0.031
56 | TCGCGAAA | 0.409 ± 0.025
57 | GCGCACCA | -0.0144 ± 0.01
58 | TCGCACCA | 0.44 ± 0.0079
59 | AACGCCTC | 0.362 ± 0.007
60 | TGTGTCAA | 0.372 ± 0.014
61 | AAACCTTG | -0.132 ± 0.0072
62 | GAGTGTGA | 0.4754 ± 0.0017
63 | TTGAGCAA | -0.0163 ± 0.022
64 | CACCTTAA | 0.385 ± 0.011
65 | GTAGAGCA | -0.196 ± 0.024
66 | GGTCGAGA | -0.252 ± 0.058

Row | Sequence | PBM E-score of 8-mer
67 | ATTACACC | 0.349 ± 0.0023
68 | ACAGGTGC | 0.4412 ± 0.0022
69 | CTCCACAC | 0.341 ± 0.0092
70 | CTGCCAAA | 0.186 ± 0.061
71 | GAGTGACC | -0.0846 ± 0.0063
72 | CGGTGGCA | 0.147 ± 0.031
73 | AACCGCAT | -0.147 ± 0.042
74 | CGCACGTC | 0.354 ± 0.02
75 | AAGTGCGA | 0.4835 ± 0.00061
76 | AAGGGGCC | -0.0989 ± 0.015
77 | AACAAGCT | -0.168 ± 0.035
78 | AACCTATT | -0.172 ± 0.056
79 | ATCACATA | 0.297 ± 0.028
80 | CACCTACA | 0.407 ± 0.013
81 | CTACTCGA | -0.0985 ± 0.018
82 | ATGTCACA | 0.375 ± 0.013
83 | CGCTTGAG | -0.0499 ± 0.011
84 | CGTAGGCC | -0.213 ± 0.033
85 | GAAGGTAA | 0.00393 ± 0.033
86 | ATCGTCAT | -0.0319 ± 0.033
87 | GTCTCACA | 0.392 ± 0.019
88 | AAAGTGGT | 0.106 ± 0.042

Row | Sequence | PBM E-score of 8-mer
89 | ATCCACAG | -0.0977 ± 0.018
90 | AGATTCGG | -0.173 ± 0.036
91 | CATTCAGG | 0.0358 ± 0.077
92 | ATCACAGA | 0.129 ± 0.011
93 | AAGGTTAC | -0.145 ± 0.017
94 | ACTAGGTA | -0.23 ± 0.039
95 | AAAGACAA | -0.172 ± 0.069
96 | GACTCAGA | -0.213 ± 0.097
97 | AAATAACC | 0.0174 ± 0.057
98 | AGAGGGTA | -0.108 ± 0.023
99 | AAACTTCG | 0.00852 ± 0.068
100 | AAACACCT | 0.4565 ± 0.0016
101 | GGTGAGAA | 0.4754 ± 0.0012
102 | GACCTTAA | -0.136 ± 0.0073
103 | AACTGACG | 0.102 ± 0.036
104 | CTGACCTA | -0.194 ± 0.079
105 | AAAGTGTA | 0.147 ± 0.057
106 | ATCGCACA | 0.3241 ± 0.00047
107 | ATTAGCAA | 0.12 ± 0.092
108 | CTGCCCTC | -0.067 ± 0.048
109 | ACAGGCTC | 0.0148 ± 0.018
110 | AATTAAGG | -0.152 ± 0.064
